From the supplement of paper PMC6089552
Hit rate of the full screen: of about 3,200 compounds, about 300 (9.4%) showed activity. For the sample, actives were picked, then their nearest neighbours and some compounds at random. Values without a mark were called inactive.

System: A673/TR/shEF
Experiment: cell viability (LOESS-normalised, relative to median of negative controls) (log2 ratio); higher = more viable cells (less compound effect), active = hit call of the paper (over 3 MAD below the median)
Details: treatment time: 72 h
In short: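 For three days, A673/TR/shEF Ewing sarcoma cells in 384-well plates (1,500 per well) were treated with library compounds at two or more concentrations or with DMSO controls, after doxycycline had been added or withheld 24 h beforehand to induce EWS-FLI1 shRNA knockdown. Viability was read by CellTiter-Glo luminescence on an Envision reader. The data were LOESS-corrected per plate, divided by the median of negative controls and log2-transformed.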

[1] = 0.25 µM, library screen: screen1, EWS-FLI1 expression: high (no doxycycline)
[2] = 0.25 µM, library screen: screen1, EWS-FLI1 expression: low (doxycycline-induced shRNA knockdown)
[3] = 2.5 µM, library screen: screen1, EWS-FLI1 expression: high (no doxycycline)
[4] = 2.5 µM, library screen: screen1, EWS-FLI1 expression: low (doxycycline-induced shRNA knockdown)
[5] = 0.25 µM, library screen: screen2, EWS-FLI1 expression: high (no doxycycline)
[6] = 0.25 µM, library screen: screen2, EWS-FLI1 expression: low (doxycycline-induced shRNA knockdown)
[7] = 2.5 µM, library screen: screen2, EWS-FLI1 expression: high (no doxycycline)
[8] = 2.5 µM, library screen: screen2, EWS-FLI1 expression: low (doxycycline-induced shRNA knockdown)

CCOC(=O)CC(SP(=S)(OC)OC)C(=O)OCC (stereo unspecified)
cell viability (log2) [1]: 0.0518 | cell viability (log2) [2]: 0.0626 | cell viability (log2) [3]: 0.101 | cell viability (log2) [4]: 0.14

CN[C@@H]1[C@@H](O)[C@@H](O[C@@H]2[C@@H](O)[C@H](O[C@H]3O[C@H](CN)CC[C@H]3N)[C@@H](N)C[C@H]2N)OC[C@]1(C)O
cell viability (log2) [1]: 0.0502 | cell viability (log2) [2]: -0.0312 | cell viability (log2) [3]: 0.184 | cell viability (log2) [4]: 0.0476

CC1(C)C2CC(=O)[C@]3(C)C(CC[C@@]4(C)[C@H](c5ccoc5)OC(=O)[C@H]5O[C@]543)[C@@]2(C)C=C[C@@H]1O (stereo partly specified)
cell viability (log2) [1]: 0.0868 | cell viability (log2) [2]: 0.0799 | cell viability (log2) [3]: 0.177 | cell viability (log2) [4]: 0.105

Oc1cc2c(cc1O)[C@H]1c3ccccc3CN[C@@H]1CC2
cell viability (log2) [5]: 0.0852 | cell viability (log2) [6]: -0.0099 | cell viability (log2) [7]: 0.117 | cell viability (log2) [8]: 0.00998

CC(C)N(CCC(C(N)=O)(c1ccccc1)c1ccccn1)C(C)C (stereo unspecified)
cell viability (log2) [1]: 0.118 | cell viability (log2) [2]: 0.068 | cell viability (log2) [5]: 0.102 | cell viability (log2) [6]: 0.0965 | cell viability (log2) [3]: 0.167 | cell viability (log2) [4]: 0.146 | cell viability (log2) [7]: 0.0737 | cell viability (log2) [8]: 0.0918

O=S1OCC2C(CO1)C1(Cl)C(Cl)=C(Cl)C2(Cl)C1(Cl)Cl (stereo unspecified)
cell viability (log2) [1]: 0.126 | cell viability (log2) [2]: 0.0993 | cell viability (log2) [3]: 0.0998 | cell viability (log2) [4]: -2.97

COc1ccc(CCN)cc1O
cell viability (log2) [5]: 0.19 | cell viability (log2) [6]: 0.105 | cell viability (log2) [7]: 0.0411 | cell viability (log2) [8]: 0.0823

CC1(C)C2C[C@@H](O)[C@]3(C)C(CC[C@@]4(C)[C@H](c5ccoc5)OC(=O)[C@H]5O[C@]543)[C@@]2(C)[C@@H](O)C[C@H]1O (stereo partly specified)
cell viability (log2) [1]: 0.0675 | cell viability (log2) [2]: 0.0959 | cell viability (log2) [3]: 0.135 | cell viability (log2) [4]: 0.0584

C[N+]1(C)[C@H]2CC(OC(=O)C(CO)c3ccccc3)C[C@H]1[C@H]1O[C@H]12 (stereo partly specified)
cell viability (log2) [5]: 0.258 | cell viability (log2) [6]: 0.0872 | cell viability (log2) [7]: 0.133 | cell viability (log2) [8]: -0.00973

CO[C@H]1[C@H](O)[C@H](O[C@H]2CC[C@@]3(C=O)[C@H](CC[C@@H]4[C@@H]3CC[C@]3(C)[C@@H](C5=CC(=O)OC5)CC[C@]43O)C2)O[C@@H](C)[C@@H]1O
cell viability (log2) [1]: -3.17 (active) | cell viability (log2) [2]: -3.22 (active) | cell viability (log2) [3]: -3.52 (active) | cell viability (log2) [4]: -4.22 (active)

CO[C@H]1[C@H](O)[C@H](O[C@H]2CC[C@@]3(C)[C@H](CC[C@@H]4[C@@H]3CC[C@]3(C)[C@@H](C5=CC(=O)OC5)CC[C@]43O)C2)O[C@@H](C)[C@@H]1O
cell viability (log2) [1]: 0.0843 | cell viability (log2) [2]: 0.064 | cell viability (log2) [3]: -4.02 (active) | cell viability (log2) [4]: -4.27 (active)

C[C@@H]1[C@H](O)[C@@H](C)/C=C/C=C/CC/C=C/C=C/C=C/C=C/C(O[C@H]2O[C@H](C)[C@@H](O)[C@H](N)[C@@H]2O)CC2O[C@](O)(CC(O)C(O)CCC(O)CC(O)CC(O)CC(=O)O[C@H]1C)CC(O)C2C(=O)O (stereo partly specified)
cell viability (log2) (0.103 µM, library screen: screen3, EWS-FLI1 expression: high (no doxycycline)): 0.0278 | cell viability (log2) (0.103 µM, library screen: screen3, EWS-FLI1 expression: low (doxycycline-induced shRNA knockdown)): 0.00627 | cell viability (log2) [1]: 0.0655 | cell viability (log2) [2]: 0.0679 | cell viability (log2) (0.308 µM, library screen: screen3, EWS-FLI1 expression: high (no doxycycline)): 0.00683 | cell viability (log2) (0.308 µM, library screen: screen3, EWS-FLI1 expression: low (doxycycline-induced shRNA knockdown)): 0.0137 | cell viability (log2) (0.926 µM, library screen: screen3, EWS-FLI1 expression: high (no doxycycline)): 0.00828 | cell viability (log2) (0.926 µM, library screen: screen3, EWS-FLI1 expression: low (doxycycline-induced shRNA knockdown)): 0.0539 | cell viability (log2) [3]: 0.133 | cell viability (log2) [4]: 0.104 | cell viability (log2) (2.8 µM, library screen: screen3, EWS-FLI1 expression: high (no doxycycline)): -0.00919 | cell viability (log2) (2.8 µM, library screen: screen3, EWS-FLI1 expression: low (doxycycline-induced shRNA knockdown)): 0.0174 | cell viability (log2) (8.3 µM, library screen: screen3, EWS-FLI1 expression: high (no doxycycline)): 0.0134 | cell viability (log2) (8.3 µM, library screen: screen3, EWS-FLI1 expression: low (doxycycline-induced shRNA knockdown)): 0.0644 | cell viability (log2) (25 µM, library screen: screen3, EWS-FLI1 expression: high (no doxycycline)): 0.0075 | cell viability (log2) (25 µM, library screen: screen3, EWS-FLI1 expression: low (doxycycline-induced shRNA knockdown)): 0.0194

CN=C1CN(O)C(c2ccccc2)=c2cc(Cl)ccc2=N1
cell viability (log2) [1]: 0.0853 | cell viability (log2) [2]: 0.0654 | cell viability (log2) [3]: 0.0997 | cell viability (log2) [4]: 0.0898

CCN1C[C@]2(C)CC[C@H](OC)[C@@]34C1[C@]1(OCO[C@@]15C[C@H](OC)[C@H]1C[C@]3(O)[C@@H]5[C@H]1OC)[C@@H](OC(C)=O)[C@H]24
cell viability (log2) [1]: 0.0895 | cell viability (log2) [2]: 0.0208 | cell viability (log2) [3]: 0.12 | cell viability (log2) [4]: 0.0444

C=CCN1CC[C@]23c4c5ccc(O)c4O[C@@H]2/C(=N/N=C2\CC[C@@]4(O)C6Cc7ccc(O)c8c7[C@@]4(CCN6CC=C)[C@@H]2O8)CC[C@@]3(O)C1C5
cell viability (log2) [5]: 0.27 | cell viability (log2) [6]: 0.119 | cell viability (log2) [7]: 0.0736 | cell viability (log2) [8]: 0.0511

S=C=NCc1ccccc1
cell viability (log2) [1]: 0.0421 | cell viability (log2) [2]: 0.0817 | cell viability (log2) [3]: 0.0546 | cell viability (log2) [4]: 0.123

CCOP(=S)(OCC)Oc1ccc2c(C)c(Cl)c(=O)oc2c1
cell viability (log2) [1]: -0.0154 | cell viability (log2) [2]: -0.0116 | cell viability (log2) [3]: 0.000589 | cell viability (log2) [4]: -0.0198

COc1c2c(cc3c1OCO3)CC[N+](C)=C2
cell viability (log2) [1]: 0.122 | cell viability (log2) [2]: 0.157 | cell viability (log2) [3]: 0.0941 | cell viability (log2) [4]: 0.18

COc1ccc(C(=O)OC2CCC3(C)C4CCC5[C@]6(O)C[C@H](O)[C@@]7(O)C(CN8CC(C)CCC8[C@@]7(C)O)[C@]6(O)C[C@@]53O[C@]24O)cc1OC (stereo partly specified)
cell viability (log2) [1]: 0.0564 | cell viability (log2) [2]: 0.0531 | cell viability (log2) [3]: 0.0896 | cell viability (log2) [4]: 0.133

S=C=Nc1cccc(C2(N3CCCCC3)CCCCC2)c1
cell viability (log2) [5]: 0.168 | cell viability (log2) [6]: 0.105 | cell viability (log2) [7]: 0.16 | cell viability (log2) [8]: 0.118
